Assay results from PubChem BioAssay (Tox21).
Where “and” joins values, the source holds several entries; their conditions need not be identical. Identical values can stand only once. Records with an inconclusive call do not appear. Some structures have more than one record in an assay (separate samples or runs), and their calls can disagree. Calls of active or inactive are those of the source. Unless noted, calls come from the whole dose curve; as a rule, active = well fitted curve in the direction sought with a large enough effect in the repeat runs; inconclusive = weak or mixed curves; inactive = no such curve, though single readings can be large; an effect the other way counts as inactive or inconclusive.

Assays:
[1] = qHTS assay for small molecule agonists of the p53 signaling pathway - cell viability (AID 651633; calls by dose curve; note: nearly all actives have a fitted effect of over 30% in size; note: potency is the fitted concentration of half-maximal effect)
In short: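 Viability counter-read: CellTiter-Glo luminescence (30 min, room temperature) in the same p53RE-bla plates. These plates had been exposed to compounds for 16 h at 37 C.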

[2] = system: thyroid hormone receptor (rat, GH3 cells); assay: qHTS assay to identify small molecule agonists of the thyroid receptor (TR) signaling pathway (AID 743066; calls by dose curve; note: % is set by controls: 0 for no effect and ±100 for the full control effect)
[3] = qHTS assay to identify small molecule antagonists of the estrogen receptor alpha (ER-alpha) signaling pathway using the BG1 cell line (AID 743080; calls by dose curve;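 note: BG1 cells stimulated with 17beta-estradiol alongside compound; nearly all actives have a fitted effect of over 25% in size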; note: potency is the fitted concentration of half-maximal effect)
In short: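 Endogenous full-length ER-alpha in BG1-Luc-4E2 cells drives a stably integrated 4×ERE luciferase gene; compounds were tested against 17beta-estradiol over 21.5 h, with luminescence and multiplexed viability fluorescence recorded.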

[4] = qHTS assay for small molecule agonists of the antioxidant response element (ARE) signaling pathway - cell viability counter screen (AID 743203; calls by dose curve; note: nearly all actives have a fitted effect of over 55% in size; note: potency is the fitted concentration of half-maximal effect)
In short: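 Viability counter screen: stably transfected ARE-bla HepG2 line, 16 hrs compound exposure at 37C/5% CO2, ATP-based CellTiter-Glo luminescence measured in the reporter wells.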

[5] = qHTS assay to identify small molecule agonists of the vitamin D receptor (VDR) signaling pathway - cell viability counter screen (AID 743224); note: nearly all actives have a fitted effect of over 50% in size; note: potency is the fitted concentration of half-maximal effect
In short: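 Compounds were pin-transferred onto VDR-bla cells plated 4 h earlier; following 16 h incubation at 37C, cell viability was quantified by CellTiter-Glo luminescence after 30 min at room temperature.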

[6] = qHTS assay to identify small molecule antagonists of the retinoid-related orphan receptor gamma (ROR-gamma) signaling pathway - cell viability counter screen (AID 1159520); note: nearly all actives have a fitted effect of over 50% in size; note: potency is the fitted concentration of half-maximal effect
In short: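 Cytotoxicity was read from cellular ATP (CellTiter-Glo luminescence) after 16 hr at 37 C with 1 uM doxycycline induction. The inducer was added 2 hr after compound transfer to Tet-on ROR gamma CHO cells.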

[7] = qHTS assay to identify small molecule agonists of the retinoic acid receptor (RAR) signaling pathway (AID 1159553); note: % is set by controls: 0 for no effect and ±100 for the full control effect
In short: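 Quantitative high-throughput format: the Tox21 10K library was tested on C3RL4 RARE-luciferase cells for 6 hr at 37 C and 5% CO2, with luminescence measured after a 30 min room-temperature reagent step.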

[8] = qHTS assay to identify small molecule agonists of the hypoxia (HIF-1) signaling pathway (AID 1224846; active = well fitted activation curve with a large enough effect in the signal ratio in the repeat runs, not every such curve was filed as active; the % refers to the signal ratio; note: % is set by controls: 0 for no effect and ±100 for the full control effect)
In short: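 Agonist mode reporter screen. ME-180 cells stably expressing bla under HRE control received test compounds in DMSO for 17 hrs (37C, 5% CO2), and beta-lactamase activity was then detected with the CCF4-AM FRET substrate.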

[9] = qHTS assay to identify small molecule phospholipidosis (PLD) inducers (AID 1259344; active = well fitted curve in the direction sought with a large enough effect; an effect the other way counts as inactive or inconclusive; note: potency is the fitted concentration of half-maximal effect)
In short: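 Accumulated phospholipid, stained red by LipidTOX during 24 h compound treatment of HepG2 cells at 37 C, is quantified from images as pit number and intensity, normalised per cell using Hoechst-stained nuclei.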

[10] = qHTS assay for small molecule disruptors of the mitochondrial membrane potential - cell viability (AID 720634; calls by dose curve; note: nearly all actives have a fitted effect of over 20% in size; note: potency is the fitted concentration of half-maximal effect)
In short: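 ATP-based luminescent viability readout (CellTiter-Glo, 30 min, room temperature) in HepG2 cells multiplexed with the m-MPI membrane potential dye; compound exposure lasted 1 hr at 37 C.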

[11] = qHTS assay to identify small molecule antagonists of the peroxisome proliferator-activated receptor gamma (PPARg) signaling pathway - cell viability counter screen (AID 743194); conditions: Potency: co-treated with 50 nM rosiglitazone unless noted; note: nearly all actives have a fitted effect of over 55% in size; note: potency is the fitted concentration of half-maximal effect
In short: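 Viability was measured as CellTiter-Glo luminescence in GeneBLAzer PPARg UAS-bla HEK293H cells. These cells had been exposed 17 h at 37 C to compounds together with rosiglitazone at 50 nM final, with the beta-lactamase readout taken in the same wells.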

[12] = qHTS assay for small molecule activators of the heat shock response signaling pathway - cell viability counter screen (AID 743209); note: nearly all actives have a fitted effect of over 50% in size; note: potency is the fitted concentration of half-maximal effect
In short: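 Viability of HSE-bla HeLa cells is measured with CellTiter-Glo in the wells already used for the reporter read. Compound exposure lasts 5 h at 37 C, and luminescence is read after 30 min at room temperature.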

[13] = molecular target: Peroxisome proliferator-activated receptor delta (Homo sapiens) (UniProt Q03181); assay: qHTS assay to identify small molecule agonists of the peroxisome proliferator-activated receptor delta (PPARd) signaling pathway (AID 743212; calls by dose curve;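 note: HEK293H cells with PPARd UAS beta-lactamase reporter GeneBLAzer system; % is set by controls: 0 for no effect and ±100 for the full control effect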)
In short: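 Steps: seed PPARd-bla HEK293H cells; incubate 5 h, 37 C, 5% CO2; add compounds in DMSO; incubate, 37 C; add LiveBLAzer B/G FRET substrate; hold 2 h at room temperature; measure fluorescence.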

[14] = qHTS assay to identify small molecule agonists of the farnesoid-X-receptor (FXR) signaling pathway - cell viability counter screen (AID 743218); note: nearly all actives have a fitted effect of over 45% in size; note: potency is the fitted concentration of half-maximal effect
In short: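 Viability of FXR-bla HEK 293T cells is measured by ATP-based CellTiter-Glo luminescence following 16 h compound treatment at 37 C and a prior 2 h room-temperature beta-lactamase substrate step.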

[15] = qHTS assay to identify small molecule antagonists of the vitamin D receptor (VDR) signaling pathway - cell viability counter screen (AID 743225); note: nearly all actives have a fitted effect of over 50% in size; note: potency is the fitted concentration of half-maximal effect
In short: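 VDR-UAS-bla HEK 293T cells were plated and incubated 4 h at 37C, then dosed with compound plus 3 nM (final) 1-alpha,25-dihydroxyvitamin D3 for 16 h. After the 2 h beta-lactamase read, viability in the same wells was read as CellTiter-Glo luminescence after 30 min at room temperature.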

[16] = qHTS assay for small molecule disruptors of the mitochondrial membrane potential (AID 720635); note: potency is the fitted concentration of half-maximal effect
In short: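 Mitochondrial membrane potential tracked with Mito-MPS dye, red aggregates (ex 540/em 590 nm) against green monomers (ex 490/em 535 nm). Compound treatment 1 hr at 37C, dye 30 min in HepG2.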

[17] = qHTS assay to identify small molecule antagonists of the glucocorticoid receptor (GR) signaling pathway - cell viability counter screen (AID 720693); note: nearly all actives have a fitted effect of over 55% in size; note: potency is the fitted concentration of half-maximal effect
[18] = qHTS assay to identify small molecule antagonists of the estrogen receptor alpha (ER-alpha) signaling pathway - cell viability counter screen (AID 743074; calls by dose curve;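 note: HEK293 cells carrying ER-alpha-UAS-bla reporter stimulated with 17beta-estradiol; nearly all actives have a fitted effect of over 45% in size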; note: potency is the fitted concentration of half-maximal effect)
[19] = qHTS assay to identify small molecule antagonists of the peroxisome proliferator-activated receptor delta (PPARd) signaling pathway - cell viability counter screen (AID 743213); note: nearly all actives have a fitted effect of over 50% in size; note: potency is the fitted concentration of half-maximal effect
In short: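 HEK293H cells with the PPARd UAS-bla reporter, co-treated 17 h at 37 C with compounds and L165041 (300 nM final), were lysed with CellTiter-Glo. Luminescence indicated viable cell content.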

[20] = molecular target: Glucocorticoid receptor (Homo sapiens) (UniProt P04150); assay: qHTS assay to identify small molecule agonists of the glucocorticoid receptor (GR) signaling pathway (AID 720691; active = well fitted activation curve with a large enough effect in the signal ratio in the repeat runs, not every such curve was filed as active; the % refers to the signal ratio; note: potency is the fitted concentration of half-maximal effect)
In short: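 Cells: GR-bla HeLa, endogenous GR with stably integrated GRE-beta-lactamase reporter. Treatment 18 h, 37 C, compounds delivered in DMSO. Detection via LiveBLAzer B/G FRET substrate, 2 h RT, fluorescence intensity.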

Peroxisome proliferator-activated receptor delta (Homo sapiens), sequence (Q03181 whole entry, looked up): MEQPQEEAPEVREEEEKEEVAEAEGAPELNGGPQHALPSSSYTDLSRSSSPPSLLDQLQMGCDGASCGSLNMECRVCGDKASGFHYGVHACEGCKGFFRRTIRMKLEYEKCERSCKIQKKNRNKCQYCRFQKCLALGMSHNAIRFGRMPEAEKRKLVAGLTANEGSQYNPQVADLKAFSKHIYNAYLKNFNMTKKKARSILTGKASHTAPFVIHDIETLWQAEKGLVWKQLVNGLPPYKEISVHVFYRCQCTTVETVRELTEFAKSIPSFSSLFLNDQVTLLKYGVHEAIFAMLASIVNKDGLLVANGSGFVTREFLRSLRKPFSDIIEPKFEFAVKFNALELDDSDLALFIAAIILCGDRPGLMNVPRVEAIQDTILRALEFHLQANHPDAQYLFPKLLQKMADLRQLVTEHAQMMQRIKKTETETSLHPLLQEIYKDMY
Glucocorticoid receptor (Homo sapiens), sequence (P04150 whole entry, looked up): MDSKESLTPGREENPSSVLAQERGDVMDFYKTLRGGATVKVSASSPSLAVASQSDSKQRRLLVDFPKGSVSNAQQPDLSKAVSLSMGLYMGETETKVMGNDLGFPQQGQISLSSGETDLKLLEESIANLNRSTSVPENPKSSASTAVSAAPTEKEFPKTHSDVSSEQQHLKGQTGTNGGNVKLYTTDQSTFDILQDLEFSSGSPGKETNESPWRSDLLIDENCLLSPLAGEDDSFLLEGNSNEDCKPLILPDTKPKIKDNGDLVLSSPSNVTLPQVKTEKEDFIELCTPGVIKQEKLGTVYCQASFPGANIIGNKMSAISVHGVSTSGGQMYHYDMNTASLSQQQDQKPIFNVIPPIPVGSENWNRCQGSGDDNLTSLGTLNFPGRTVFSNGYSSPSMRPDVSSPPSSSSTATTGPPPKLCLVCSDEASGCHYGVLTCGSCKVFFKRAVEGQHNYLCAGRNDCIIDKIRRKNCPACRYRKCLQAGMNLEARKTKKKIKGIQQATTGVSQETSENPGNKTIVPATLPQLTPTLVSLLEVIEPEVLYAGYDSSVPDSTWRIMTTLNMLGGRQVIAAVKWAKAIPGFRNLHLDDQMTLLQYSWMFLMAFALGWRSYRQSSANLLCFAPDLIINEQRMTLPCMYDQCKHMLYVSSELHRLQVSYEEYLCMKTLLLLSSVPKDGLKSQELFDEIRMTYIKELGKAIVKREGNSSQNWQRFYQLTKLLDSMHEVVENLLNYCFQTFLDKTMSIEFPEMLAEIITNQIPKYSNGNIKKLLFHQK

O=[N+]([O-])c1c(Cl)c(Cl)cc(Cl)c1Cl
inactive: Potency [1] | Potency [2] | Potency [3] | Potency [4] | Potency [5] | Potency [6] | outcome [7] | outcome [8] | Potency [9]

ClC(Cl)=C(c1ccc(Cl)cc1)c1ccccc1Cl
inactive: Potency [6] | outcome [8]

CC1COC(Cn2cncn2)(c2ccc(Oc3ccc(Cl)cc3)cc2Cl)O1 (stereo not drawn)
active: Potency [10] 2.43 µM | Potency [3] 13.7 µM | Potency [11] 49 µM | Potency [4] 54.5 µM | Potency [14] 49 µM | Potency [5] 54.9 µM | Potency [15] 49 µM
inactive: Potency [1] | Potency [12] | outcome [13] | outcome [7]

Cc1ccc2nc3sc(=O)sc3nc2c1
inactive: activity, negative = cytotoxicity [6] -10.1% [at 19 µM]

Cc1cc(C(C)(C)c2ccc(O)c(C)c2)ccc1O
active: Potency [16] 6.53 µM | Potency [11] 37 µM | Potency [4] 46.2 µM | Potency [5] 33 µM
inactive: Potency [1] | Potency [17] | Potency [2] | Potency [18] | outcome [13]

N#Cc1cc([N+](=O)[O-])ccc1N
inactive: Potency [6] | outcome [8]

Cc1ccc(N(SC(F)(Cl)Cl)S(=O)(=O)N(C)C)cc1
inactive: Potency [17]
active: Potency [16] 17.2 µM | Potency [11] 7.76 µM | Potency [4] 7.7 µM | Potency [19] 13.8 µM | Potency [14] 13.8 µM | Potency [5] 7.76 µM | Potency [6] 6.11 µM

ClC1=C(Cl)[C@]2(Cl)[C@@H]3[C@@H](Cl)[C@H]4O[C@H]4[C@@H]3C1(Cl)C2(Cl)Cl
inactive: Potency [1] | Potency [10] | Potency [18] | Potency [3] | outcome [13] | Potency [19] | outcome [8]
active: Potency [11] 43.6 µM

CCOC(=O)C(O)(c1ccc(Cl)cc1)c1ccc(Cl)cc1
inactive: Potency [2] | outcome [13] | outcome [8]
7.84 µM (active) and inactive: Potency [12]
active: Potency [1] 15.5 µM | Potency [10] 30.9 µM | Potency [16] 4.37 µM and 24.3 µM | Potency [17] 17.6 µM | Potency [4] 24.6 µM | Potency [19] 22.1 µM | Potency [5] 7.84 µM and 43.6 µM | Potency [15] 11.1 µM and 38.9 µM
24.8 µM (active) and inactive: Potency [18] | Potency [14]

O=S(=O)(C(Cl)(Cl)Cl)C(Cl)(Cl)Cl
active: Potency [6] 17.2 µM

Cc1nnc2n1-c1sc(CCc3ccc(CC(C)C)cc3)cc1C(c1ccccc1Cl)=NC2C (stereo not drawn)
inactive: Potency [10] | Potency [9]
active: Potency [1] 23.7 µM | Potency [17] 23.9 µM | Potency [11] 29.8 µM [setting not given] | Potency [12] 29.8 µM | Potency [14] 33.5 µM | Potency [15] 23.9 µM

Nc1ccc([N+](=O)[O-])cc1
active: Potency [16] 1.37 µM
inactive: Potency [20] | Potency [2] | Potency [9]

COc1cc(OC)c(OC)cc1C=O
inactive: Potency [1] | Potency [20] | Potency [3] | Potency [4] | Potency [19]

O=C1C(I)=CC(=C(c2cc(I)c(O)c(I)c2)c2ccccc2C(=O)O)C=C1I
active: Potency [16] 8.41 µM and 4.22 µM
inactive: Potency [10] | Potency [2] | Potency [18] | Potency [3] | outcome [13] | Potency [19] | Potency [14] | Potency [15] | Potency [6] | outcome [7] | Potency [9]

CNC(=O)Oc1cc(C)c(SC)c(C)c1
inactive: outcome [8]

OCC(c1ccc(Cl)cc1)c1ccc(Cl)cc1
inactive: Potency [18] | Potency [12] | Potency [14] | outcome [8]
active: Potency [3] 68.6 µM | Potency [15] 54.9 µM

c1ccc2c(c1)Sc1ccccc1N2CC1CN2CCC1CC2 (stereo not drawn)
active: Potency [18] 21.3 µM | Potency [11] 26.6 µM | Potency [4] 13.3 µM | Potency [19] 9.44 µM | Potency [14] 10.6 µM | Potency [5] 21.1 µM | Potency [15] 21.3 µM | Potency [9] 3.55 µM
inactive: Potency [10] | Potency [20] | Potency [17] | outcome [8]

O=C(Nc1ccccc1-c1ccc(Cl)cc1)c1cccnc1Cl
inactive: Potency [1] | Potency [20] | Potency [2] | Potency [3] | outcome [7] | Potency [9]

CCN(CC)C(=O)Cl
inactive: outcome [8]

Nc1ccc(Cl)cc1Cl
inactive: outcome [13]

CN1CSC(=S)N(C)C1
inactive: Potency [1] | Potency [10] | Potency [17] | Potency [2] | Potency [18] | Potency [11] | Potency [4] | Potency [15]
inactive and 1.09 µM (active): Potency [12]
active: Potency [20] 1.94 µM | Potency [19] 7.72 µM and 5.48 µM | Potency [14] 4.87 µM | Potency [5] 6.13 µM and 3.88 µM

COc1ccc(C(c2ccc(OC)cc2)C(Cl)(Cl)Cl)cc1
inactive: Potency [20] | Potency [3] | outcome [7]
active: Potency [16] 13.7 µM | Potency [9] 31.6 µM

Clc1ccccc1-c1ccccc1Cl
active: Potency [16] 19.6 µM
inactive: Potency [20] | Potency [17] | Potency [18] | Potency [4] | Potency [12] | outcome [13] | Potency [19] | Potency [14] | Potency [5] | Potency [15] | outcome [7]

CO/C=C(/C(=O)OC)c1ccccc1Oc1cc(Oc2ccccc2C#N)ncn1
inactive: Potency [20] | Potency [2] | Potency [12] | outcome [7]
active: Potency [16] 2.31 µM | Potency [18] 16.5 µM | Potency [5] 5.22 µM
